The list is not random: actives were taken first. Their share in the collection is about 7.3%.
SMN2 splice up – qHTS Assay for Enhancers of SMN2 Splice Variant Expression. Potency, µM (titrated, usually from 46.1 µM), for the others: top-dose activity change, positive = activation, most hits filed as activators. HEK293 SMN2-luciferase splicing reporter, luminescence, 30-36 h. AID 1458, 2008. 210,000 compounds, 2.8% hits; further: % of control where 0% means no effect; nearly all actives have a fitted effect of over 55% in size
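HEK293 cells carry an SMN2 minigene-luciferase reporter in which exon 7 inclusion puts luciferase in frame. Cells were seeded at 2000 cells/well, attached for 10-12 hours, then exposed to compounds for 30-36 hours at 37C before ONE-Glo luminescence.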
NPC1 promoter act – qHTS Assay for NPC1 Promoter Activators | 320,000 compounds, 2.4% hits | Huh7 NPC1 promoter luciferase reporter, 24 h | Potency, µM (series often up to 9.22 µM), for inactives: at the highest dose activation, actives largely listed as activators; further: % of control where 0% means no effect; nearly all actives have a fitted effect of over 60% in size
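Stably transfected Huh7 (NPC1 promoter→luciferase), 1500 cells/well in Opti-MEM + 10% FBS, 2 h settle, then compound 24 h at 37 °C. Luminescence after 10 min with Amplite reagent.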
FLuc counter – qHTS profiling assay for firefly luciferase inhibitor/activator using purifed enzyme and Km concentrations of substrates (counterscreen for miR-21 project). Luciferin 4-monooxygenase (Photinus pyralis), P08659. purified FLuc, Km substrates, luminescence inhibition. Potency, µM (doses to about 57.5 µM), for the others: at the highest dose activity change, negative = inhibition, usual class: inhibitors. 360,000 compounds, 6.9% hits;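 further: plate controls were vehicle for no effect and reference inhibitor for full effect; nearly all actives have a fitted effect of over 55% in size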
Target sequence (P08659 whole entry, looked up): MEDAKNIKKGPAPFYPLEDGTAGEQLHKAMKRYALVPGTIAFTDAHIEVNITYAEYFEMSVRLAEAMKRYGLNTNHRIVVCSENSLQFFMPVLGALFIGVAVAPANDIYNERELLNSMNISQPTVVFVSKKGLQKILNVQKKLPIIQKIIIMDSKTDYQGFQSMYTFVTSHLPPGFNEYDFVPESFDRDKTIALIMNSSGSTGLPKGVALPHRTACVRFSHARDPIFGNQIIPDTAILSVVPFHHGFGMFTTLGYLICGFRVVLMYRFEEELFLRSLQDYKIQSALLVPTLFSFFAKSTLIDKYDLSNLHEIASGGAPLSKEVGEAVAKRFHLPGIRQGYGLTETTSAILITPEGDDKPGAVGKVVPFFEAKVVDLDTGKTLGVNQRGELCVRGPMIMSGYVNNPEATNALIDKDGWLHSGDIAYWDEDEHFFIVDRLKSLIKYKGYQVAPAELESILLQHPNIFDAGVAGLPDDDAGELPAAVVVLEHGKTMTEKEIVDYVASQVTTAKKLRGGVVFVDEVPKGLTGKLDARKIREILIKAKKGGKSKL
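Biochemical qHTS of compounds, final roughly 60 µM downward over six points, against 10 nM purified firefly luciferase using Km concentrations of substrates (10 uM D-luciferin, 10 uM ATP) in Tris acetate pH 7.5 buffer; luminescence output.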
Rab9 promoter act – qHTS Assay for Rab9 Promoter Activators | Huh7 Rab9 promoter-luciferase reporter, luminescence, 24 h | Potency, µM (top dose mostly 9.22 µM), without a hit: at the highest dose activation, negative = inhibition, actives largely listed as activators | 320,000 compounds, 2.8% hits | AID 485297, 2010; further: % of control where 0% means no effect; nearly all actives have a fitted effect of over 60% in size
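Quantitative HTS format; Huh7 Rab9-luciferase reporter cells (1500/well) receive compound 2 h post-plating, incubate 24 h at 37 °C, then get luciferase reagent for 10 min before luminescence reading.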
KinaseGlo FLuc – Counterscreen for Luciferase (Kinase-Glo TM) Inhibition. Kinase-Glo luciferase, ATP luminescence, 8 min. 200,000 compounds, 0.28% hits. Luciferin 4-monooxygenase (Photuris pensylvanica), Q27757. Potency, µM (doses to about 38.3 µM), for the others: at the highest dose activity change, negative = inhibition, actives largely listed as inhibitors; further: on the % scale 0 is the no-effect control and ±100 the full control effect; nearly all actives have a fitted effect of over 60% in size
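Luminescence was the read-out, taken after 8-minute incubation at ambient temperature. Luciferase turned over luciferin with 10 uM ATP in imidazole pH 7.2 buffer containing KCl, MgCl2, Tween 20 and BSA.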
ELG1 genotoxic – qHTS screen for small molecules that induce genotoxicity in human embryonic kidney (HEK293T) cells expressing luciferase-tagged ELG1; 330,000 compounds, 1.3% hits; HEK293T ELG1-luciferase reporter, luminescence, 16 h; Potency, µM (titrated, usually from 46 µM), inactives show top-dose activity change, positive = activation, actives largely listed as activators; further: % of control where 0% means no effect; nearly all actives have a fitted effect of over 60% in size
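Quantitative HTS format in 1536-well plates. HEK293T ELG1-luciferase reporter cells receive test compound and are incubated 16 hr at 37 °C, 5% CO2; ONE-Glo added, 30 min room temperature, then luminescence read.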
* marks the source's active call; other numbers are inactive results; u = inconclusive; x = no result given. The call rests on the fitted dose curve; in most records, active means well fitted curve in the direction sought with a large enough effect; inconclusive means small, poorly fitted or top-dose-only effect, or another doubt; inactive means no such curve, though single readings can be large; an effect the other way counts as inactive or inconclusive. Potency means the concentration at half of the fitted maximal effect.

SMILES | SMN2 splice up | NPC1 promoter act | FLuc counter | Rab9 promoter act | KinaseGlo FLuc | ELG1 genotoxic
CCN(CC)CCCCn1c(-c2ccccc2)nc2c(N(CCOC)CCOC)nc(C)nc21 | -8% | x | x | x | -5% | x
Fc1ccc(N/N=C/c2ccc(N3CCOCC3)cc2)c(F)c1 | 11µM* | 2.5µM* | 12µM* | 2µM* | -2% | u
NC(=O)c1ccccc1NC(=O)COc1ccc2c(c1)OCO2 | x | 2.5µM* | 4.8µM* | 3.5µM* | x | u
Clc1ccc(CSc2nnc(-c3ccncc3)s2)cc1 | x | -3% | -1% | -2% | x | 1%
CCc1nc2ccc(C)cc2c(C(=O)Oc2cccc3cccnc23)c1C | -15% | 3% | 4% | 2% | 1% | 0%
COc1cc(Cl)c(C)cc1NC(=O)CCCN1C(=O)C(c2ccccc2)Oc2cccnc21 (configuration not stated) | x | x | -11% | x | x | x
COC(=O)CSc1nc2ccc(C)cc2cc1C#N | 2.8µM* | 3.5µM* | u | 0.79µM* | 0% | u
CCOC(=O)c1cc(-c2ccc(OC(F)F)cc2)nc2nc(SC)[nH]c(=O)c12 | x | 1% | 6µM* | -4% | x | -4%
Cc1ccc2nc(-c3ccc(NC(=O)COC(=O)c4ccco4)cc3)sc2c1 | 2.2µM* | 0.45µM* | 11µM* | 0.32µM* | 4% | 2.9µM*
C/C(=N\NC(=S)Nc1ccccc1C)c1ccc(O)cc1 | -10% | 1% | 21µM* | 9% | 0% | 3%
CCOc1ccc(-c2nnc(N)s2)cc1 | 11µM* | u | 13µM* | u | -6% | 11µM*
COc1ccc(NC(=O)c2nn(C)c3c2CS(=O)(=O)c2ccccc2-3)cc1Cl | x | x | -14% | x | x | x
Cc1cc(C)c(C#N)c(SCc2nc3ccccc3c(=O)[nH]2)n1 | 0.79µM* | u | 2.4µM* | u | -2% | 8.2µM*
CC1CCN(C(=O)CSc2nc(-c3ccc(C(C)C)cc3)no2)CC1 | x | x | 3.4µM* | x | x | x
O=C(OCCOc1ccccc1)c1n[nH]c2ccccc12 | x | 3.5µM* | 6µM* | 2.2µM* | x | u
Cc1cc2c(NCCc3ccccc3)ncnc2s1 | x | -7% | 12µM* | -7% | x | u
CCNC(=O)COc1ccc(-c2ccccc2)cc1 | u | u | 19µM* | u | -4% | u
CCc1ccc(/C=C2/Sc3ccccc3N(CC(=O)NCC3CCCO3)C2=O)cc1 (configuration not stated) | x | 3% | 19µM* | 2% | x | -7%
COc1ccc(N=Cc2ccc(-c3ccccc3)o2)cc1 | x | -3% | 3µM* | -12% | -1% | 12%
COc1ccc(-c2noc(N(c3cccc(Cl)c3)c3nc(-c4ccc(OC)c(OC)c4)no3)n2)cc1OC | -15% | x | -2% | x | x | x
CCc1cc2c(=O)c(-c3nc(C)cs3)coc2cc1O | x | 2% | 1.9µM* | u | x | u
CCc1nnc(SCC(=O)Nc2cc(Cl)c(OC)cc2OC)c2cc3oc(C)cc3n12 | x | x | 0% | x | x | x
O=C(Nc1cccc(-c2csc(-c3ccccc3)n2)c1)c1cccs1 | -23% | 4% | 11µM* | -1% | 17% | -12%
O=C(Cn1nnc(-c2cccs2)n1)NCc1cccs1 | 4% | -3% | -4% | 13% | -2% | 0%
COc1ccc(C(=O)/C=C/c2ccc(OC)c(COc3ccccc3F)c2)cc1 | -46% | -1% | u | -2% | 2% | -1%
O=C(c1cc(-c2cccs2)on1)N1CCc2ccccc2C1 | 0% | -3% | 19µM* | 2% | 3% | 6%
